In all, about 5,500 compounds went through this assay and about 2,000 (36%) were called active. Inconclusive results (about 18%) are left out. Cut-off read from the data, not from the text of the source: active = normalized growth mostly below about 0.91 (no sharp cut-off); inconclusive = no clear call, values can overlap the other calls; inactive = mostly above about 0.92. This is one part of the list.
Test: chemical genetic growth profiling, strain panel (AID 1159580);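 note: tested at 20 µM; growth read once vehicle control cultures reached saturation at 30 °C; 1 = growth at the plate median or of vehicle wells; lower values mean less growth of the strain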
Conditions: S. cerevisiae deletion strains, growth OD

Measured: normalized growth

Cc1cccc(C(=O)NCN2CCN(c3ccccc3C#N)CC2)c1
inactive: locus YAL040C, strain CLN3, active compounds read low 0.963 | locus YCL061C, strain MRC1 (second series), active compounds read low 0.978 | locus YDR150W, strain NUM1, active compounds read low 0.987 | locus YDR363W, strain ESC2, active compounds read low 0.975 | locus YER002W, strain NOP16, active compounds read low 0.974 | locus YGR229C, strain SMI1, active compounds read low 0.942 | locus YJR075W, strain HOC1, active compounds read low 0.978 | locus YMR307W, strain GAS1, active compounds read low 1.01 | locus YNL175C, strain NOP13, active compounds read low 0.979 | locus YNL197C, strain WHI3, active compounds read low 0.976 | locus YNL224C, strain SQS1, active compounds read low 0.993 | locus YOR083W, strain WHI5 (second series), active compounds read low 0.982 | locus YPL241C, strain CIN2, active compounds read low 0.982

FC(F)(F)c1cccc(NC(=S)Nc2csc(C(F)(F)F)c2-c2ccccc2)c1
active: locus YHR030C, strain SLT2, active compounds read low 0.848
inactive: locus YAR019C, strain CDC15, active compounds read low 0.968 | locus YBL105C, strain PKC1, active compounds read low 0.998 | locus YBR135W, strain CKS1, active compounds read low 0.995 | locus YBR136W, strain MEC1, active compounds read low 0.97 | locus YBR160W, strain CDC28, active compounds read low 0.988 | locus YDL017W, strain CDC7, active compounds read low 0.998 | locus YDL028C, strain MPS1, active compounds read low 0.992 | locus YDL101C, strain DUN1, active compounds read low 0.983 | locus YDL108W, strain KIN28, active compounds read low 0.993 | locus YDL132W, strain cdc53, active compounds read low 0.98 | locus YDL214C, strain PRR2, active compounds read low 0.944 | locus YDR052C, strain DBF4, active compounds read low 0.987 | locus YDR054C, strain cdc34, active compounds read low 0.97 | locus YDR226W, strain ADK1, active compounds read low 0.988 | locus YDR477W, strain SNF1, active compounds read low 0.991 | locus YER123W, strain YCK3, active compounds read low 0.991 | locus YER133W, strain GLC7, active compounds read low 0.964 | locus YFL009W, strain cdc4, active compounds read low 0.977 | locus YFL029C, strain CAK1, active compounds read low 0.954 | locus YFR003C, strain YPI1, active compounds read low 0.997 | locus YFR019W, strain FAB1, active compounds read low 0.984 | locus YFR028C, strain CDC14, active compounds read low 0.976 | locus YGR040W, strain KSS1, active compounds read low 0.981 | locus YGR052W, strain FMP48, active compounds read low 1.03 | locus YGR092W, strain DBF2, active compounds read low 0.951 | locus YHR079C, strain IRE1, active compounds read low 0.958 | locus YHR082C, strain KSP1, active compounds read low 1 | locus YHR205W, strain SCH9, active compounds read low 0.973 | locus YIL147C, strain SLN1, active compounds read low 0.984 | locus YJL095W, strain BCK1, active compounds read low 0.959 | locus YJL128C, strain PBS2, active compounds read low 0.973 | locus YJL157C, strain FAR1, active compounds read low 0.964 | locus YJR016C, strain ILV3, active compounds read low 0.984 | locus YJR066W, strain TOR1 (second series), active compounds read low 0.934 | locus YJR066W, strain TOR1, active compounds read low 0.983 | locus YKL048C, strain ELM1, active compounds read low 0.997 | locus YKL067W, strain YNK1, active compounds read low 0.963 | locus YKL101W, strain HSL1, active compounds read low 0.952 | locus YKL193C, strain SDS22, active compounds read low 0.985 | locus YKL203C, strain TOR2, active compounds read low 1.03 | locus YLR113W, strain HOG1, active compounds read low 0.892 | locus YLR133W, strain CKI1, active compounds read low 0.96 | locus YLR403W, strain SFP1, active compounds read low 0.989 | locus YML070W, strain DAK1, active compounds read low 0.965 | locus YMR001C, strain CDC5, active compounds read low 0.993 | locus YMR205C, strain PFK2 (second series), active compounds read low 0.96 | locus YMR277W, strain FCP1, active compounds read low 0.987 | locus YNL006W, strain LST8, active compounds read low 0.988 | locus YNL020C, strain ARK1, active compounds read low 0.964 | locus YNL161W, strain CBK1, active compounds read low 0.988 | locus YNL183C, strain NPR1, active compounds read low 0.976 | locus YNL207W, strain RIO2, active compounds read low 0.973 | locus YNL222W, strain SSU72, active compounds read low 0.991 | locus YNL307C, strain MCK1 (second series), active compounds read low 0.938 | locus YOL078W, strain AVO1, active compounds read low 0.986 | locus YOL136C, strain PFK27, active compounds read low 0.953 | locus YOR061W, strain CKA2, active compounds read low 0.945 | locus YOR119C, strain RIO1, active compounds read low 0.978 | locus YOR231W, strain MKK1, active compounds read low 0.957 | locus YOR329C, strain SCD5, active compounds read low 0.991 | locus YPL031C, strain PHO85, active compounds read low 0.976 | locus YPL153C, strain RAD53, active compounds read low 0.976 | locus YPL204W, strain HRR25, active compounds read low 0.955 | locus YPL209C, strain IPL1, active compounds read low 0.997 | locus YPL256C, strain CLN2, active compounds read low 0.934 | locus YPR025C, strain CCL1, active compounds read low 0.992 | locus YPR106W, strain ISR1, active compounds read low 0.984 | locus YPR111W, strain DBF20, active compounds read low 0.981 | strain NNK1, active compounds read low 0.991 | strain TSCII, active compounds read low 0.968
